Among the test systems are DU-145 prostate; K-562 leukemia; MALME-3M melanoma; MDA-MB-231 breast; RXF 393 renal; SF-268 CNS; SF-295 CNS; SF-539 CNS; UACC-257 melanoma; M14 melanoma.
Assay in all cases: NCI-60 one-dose screen, 48 h (100 = growth as untreated, 0 = no growth, -100 = all killed)
Common to all, as to details: 10 µM unless noted

The panel holds about 83,000 compounds, 20% with a hit somewhere; the sample as a whole holds those more often.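 Activity criterion: percent growth below 10, measured after cells in 96-well plates were exposed to a single compound concentration for 48 hours.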 Values without a mark were called inactive. Calls of active or inactive are those of the source.

Turning to `COC(=O)[C@]12CCC(C)(C)C[C@H]1[C@H]1C(=O)C[C@@H]3[C@@]4(C)c5c([nH]c6ccccc6c5=O)C(C)(C)[C@@H]4CC[C@@]3(C)[C@]1(C)CC2`, the growth in the experiment with DU-145 prostate is 86.5%; with K-562 leukemia it was 18.9%; with MALME-3M melanoma it was 88.1%; with MDA-MB-231 breast, 86.4%; with RXF 393 renal it was 65.7%; in the experiment with SF-268 CNS, 82%. Also, the growth was 35.6% with SF-295 CNS, 92.1% in the experiment with SF-539 CNS, 57.4% in the experiment on UACC-257 melanoma and 29% in the experiment on M14 melanoma.
Turning to `COc1ccc(C2CC(c3ccc4ccccc4c3)=NN2/C=C2\SC(=S)N(NC(=O)Cc3ccccc3Nc3c(Cl)cccc3Cl)C2=O)cc1` (stereo not given), the growth was 12.2% in the experiment with DU-145 prostate; 10.6% in the experiment on K-562 leukemia; 52.9% in the experiment on MALME-3M melanoma; 41% with MDA-MB-231 breast; -8.96% (active) in the experiment on RXF 393 renal; 34.6% with SF-268 CNS. Besides, the growth in the experiment on SF-295 CNS was 14.1%; with SF-539 CNS, -16.9% (active); in the experiment with UACC-257 melanoma it was 56.2%; with M14 melanoma, -25.1% (active).
As for `O=C(Nc1ccc(Cl)cc1)c1cc2cc(F)ccc2cc1O`, the growth in the experiment with DU-145 prostate is 26.7%; in the experiment on K-562 leukemia, 11.5%; with MALME-3M melanoma, -3.12% (active); in the experiment with MDA-MB-231 breast, -23.4% (active); in the experiment with RXF 393 renal it was 13.6%; in the experiment with SF-268 CNS, 23.6%. Moreover, the growth with SF-295 CNS is 31.2%; in the experiment with SF-539 CNS, 17.7%; with UACC-257 melanoma, -23.8% (active); with M14 melanoma, 15.9%.
Consider `Cn1cccc1-c1nc2c3c(ccc2[nH]1)C(=O)c1ccccc1C3=O`, for which the growth in the experiment with DU-145 prostate is 101%; in the experiment on K-562 leukemia, 73.8%; with MALME-3M melanoma, 90.5%; in the experiment with MDA-MB-231 breast it was 88.6%; in the experiment on RXF 393 renal it was 93%; in the experiment on SF-268 CNS, 97.8%. The growth in the experiment on SF-295 CNS is 97.9%; in the experiment on SF-539 CNS it was 90.7%; with UACC-257 melanoma, 94.3%; with M14 melanoma, 99.7%.
Regarding `O=C(/C=C/c1cccc([N+](=O)[O-])c1)c1ccc(O)c(CN2CCN(c3cc4c(cc3F)c(=O)c(C(=O)O)cn4C3CC3)CC2)c1`, the growth is 22% with DU-145 prostate; 6.49% (active) in the experiment on K-562 leukemia; 78.2% in the experiment on MALME-3M melanoma; 54.4% in the experiment on MDA-MB-231 breast; -12.4% (active) in the experiment with RXF 393 renal; 43.2% with SF-268 CNS. The growth in the experiment with SF-295 CNS is 50.1%; in the experiment on SF-539 CNS, 12%; in the experiment on UACC-257 melanoma, 63.1%; with M14 melanoma, 9.3% (active).
As to `CC(=O)NCC1c2c(n(C)c3c(Cl)c(Cl)ccc23)C(=O)NC1(C)C` (stereo not given), the growth in the experiment on DU-145 prostate is 108%; with K-562 leukemia it was 79.5%; with MALME-3M melanoma, 108%; in the experiment on MDA-MB-231 breast, 112%; with RXF 393 renal, 90.5%; in the experiment on SF-268 CNS it was 108%. The growth is 89.5% with SF-295 CNS, 94.5% in the experiment with SF-539 CNS, 103% in the experiment with UACC-257 melanoma and 94.2% with M14 melanoma.
Consider `O=C(CCN1C(=O)/C(=C/c2ccc(Cl)cc2)SC1=S)NCCCN1CCOCC1`, for which the growth in the experiment on DU-145 prostate is 106%; in the experiment on K-562 leukemia it was 97.8%; in the experiment on MALME-3M melanoma, 100%; in the experiment with MDA-MB-231 breast, 100%; in the experiment with RXF 393 renal, 109%; in the experiment with SF-268 CNS, 95.7%. In addition, the growth in the experiment with SF-295 CNS is 95.2%; with SF-539 CNS, 93.7%; in the experiment on UACC-257 melanoma, 102%; in the experiment on M14 melanoma, 103%.
As to `Fc1ccc(CNc2cccc3[nH]c(C(F)(F)F)nc23)cc1`, the growth was 93.5% in the experiment with DU-145 prostate; 13% in the experiment on K-562 leukemia; 103% in the experiment on MALME-3M melanoma; 73.8% in the experiment with MDA-MB-231 breast; 99.1% in the experiment with RXF 393 renal; 76.9% in the experiment with SF-268 CNS. Moreover, the growth was 89.9% in the experiment on SF-295 CNS, 97% with SF-539 CNS, 101% in the experiment on UACC-257 melanoma and 109% with M14 melanoma.
Turning to `C#Cc1cccc(NC(=O)c2ccccc2NC(=O)C=C)c1`, the growth with DU-145 prostate was 95.6% [8.25 µM]; in the experiment with K-562 leukemia, 98.8% [8.25 µM]; in the experiment on MALME-3M melanoma, 102% [8.25 µM]; in the experiment with MDA-MB-231 breast it was 102% [8.25 µM]; in the experiment on RXF 393 renal it was 120% [8.25 µM]; with SF-268 CNS, 95.6% [8.25 µM]. Further, the growth was 105% [8.25 µM] in the experiment with SF-295 CNS, 92% [8.25 µM] with SF-539 CNS, 104% [8.25 µM] in the experiment on UACC-257 melanoma and 103% [8.25 µM] in the experiment on M14 melanoma.
On to `C=C(C)C1CC(O)C2(C)CCCC3C2C1CC(C)C3(C)CC/C(C)=C/C(O)C1CCC(=O)c2c(OC)cc(OC)cc21` (stereo not given), for which the growth in the experiment on DU-145 prostate was 43.3%; with K-562 leukemia it was 22%; with MALME-3M melanoma, 52%; in the experiment on MDA-MB-231 breast it was 48.6%; in the experiment on RXF 393 renal, 52.7%; in the experiment on SF-268 CNS, 44.5%. The growth is 41.4% with SF-295 CNS, 50.8% in the experiment on SF-539 CNS, 12.6% with UACC-257 melanoma and 72.7% in the experiment with M14 melanoma.
For `CC[C@@H](C(=O)[C@@H](C)[C@@H](O)[C@H](C)[C@@H]1O[C@@H]([C@@H](CC)C(=O)O)CC[C@@H]1C)[C@H]1OC2(C=C[C@@H](O)[C@]3(CC[C@@](C)([C@H]4CC[C@](O)(CC)[C@H](C)O4)O3)O2)[C@H](C)C[C@@H]1C` (stereo not given in full), the growth is 45.8% in the experiment on DU-145 prostate; -33.8% (active) in the experiment on K-562 leukemia; -90.7% (active) with MALME-3M melanoma; -39% (active) with MDA-MB-231 breast; -32.6% (active) in the experiment on RXF 393 renal; 27.4% in the experiment on SF-268 CNS. Also, the growth in the experiment with SF-295 CNS was 1.38% (active); in the experiment on SF-539 CNS it was -28.1% (active); with UACC-257 melanoma, 7.26% (active); with M14 melanoma, -86.7% (active).

The values above are taken from PubChem BioAssay (NCI).
